# Bioassay records (PubChem)
# Gal4-VP16 FLuc: counter-screen for ROR gamma inhibitors: Gal4-VP16 reporter | AID 2546 | Drosophila S2 Gal4-VP16 UAS-luciferase, luminescence, 20 h | Potency, µM (titrated, usually from 53.6 µM), for inactives: at the top dose activity, negative = inhibition, actives largely listed as inhibitors | 310,000 tested, 3.5% active;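 note: Gal4-VP16 expression switched on by copper sulfate through the metallothionein promoter; % is set by controls: 0 for no effect and ±100 for the full control effect; nearly all actives have a fitted effect of over 50% in size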
# RORgamma inh: inhibitors of mouse ROR gamma transcriptional activity; Potency, µM (top dose mostly 53.6 µM), for the others: at the highest dose activity change, negative = inhibition, most hits filed as inhibitors; 310,000 tested, 5.4% active; AID 2551; Drosophila S2 Gal4-RORgamma UAS-luciferase reporter, 20 h; P51450; note: % is set by controls: 0 for no effect and ±100 for the full control effect; nearly all actives have a fitted effect of over 60% in size
# Target sequence (P51450 whole entry, looked up, the tested form may be a part): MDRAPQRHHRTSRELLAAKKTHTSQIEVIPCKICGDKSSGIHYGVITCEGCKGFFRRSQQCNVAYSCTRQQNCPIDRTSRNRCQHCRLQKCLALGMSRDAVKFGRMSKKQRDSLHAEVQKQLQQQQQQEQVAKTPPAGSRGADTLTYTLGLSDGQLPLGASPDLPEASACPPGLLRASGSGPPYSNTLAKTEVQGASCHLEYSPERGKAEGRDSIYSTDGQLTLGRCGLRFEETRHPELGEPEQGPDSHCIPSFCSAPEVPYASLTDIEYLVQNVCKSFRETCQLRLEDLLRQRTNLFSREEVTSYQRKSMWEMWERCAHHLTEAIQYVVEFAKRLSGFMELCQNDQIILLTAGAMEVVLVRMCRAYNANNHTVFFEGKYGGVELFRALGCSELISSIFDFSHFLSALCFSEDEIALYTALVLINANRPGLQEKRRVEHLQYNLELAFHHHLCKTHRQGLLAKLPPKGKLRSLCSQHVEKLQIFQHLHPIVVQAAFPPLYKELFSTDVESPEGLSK
#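 Compounds are pin-transferred onto Drosophila Schneider cells expressing a copper-inducible Gal4–ROR gamma transactivation domain fusion. After 1 hr, copper sulfate is added to 700 uM final; luciferase is read 20 hr later.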
# MCF10A rerep: DNA re-replication induction in MCF 10a cells. MCF 10A DNA re-replication, Hoechst nuclear intensity, 48 h. Potency, µM (highest dose often 46.1 µM), without a hit: top-dose activity, positive = re-replication, hits mostly activators. 350,000 tested, 2.9% active. AID 624296; note: % of control where 0% means no effect; nearly all actives have a fitted effect of over 50% in size
# KB-3-1 cytotox: KB-3-1 parental cell cytotoxicity | KB-3-1 viability, CellTiter-Glo ATP luminescence, 72 h | 400,000 tested, 1.4% active | Potency, µM (top dose mostly 46.1 µM), usual class: cytotoxic; note: % is set by controls: 0 for no effect and ±100 for the full control effect; nearly all actives have a fitted effect of over 60% in size
#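 Using CellTiter-Glo luminescence, growth of non-resistant KB-3-1 adenocarcinoma cells is assessed 72 h after pin-tool compound addition at 37 °C. Normalized responses across the concentration series yield fitted curves.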
# SW480 rerep: DNA re-replication induction in SW480 cells; SW480 DNA re-replication, Hoechst DNA content imaging, 48 h; Potency, µM (titrated, usually from 46.1 µM), for inactives: at the highest dose re-replication activation, hits mostly activators; 340,000 tested, 1.8% active; AID 624297; note: % of control where 0% means no effect; nearly all actives have a fitted effect of over 55% in size
#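 Compounds, transferred as 23 nL by pin tool, were incubated with cells for 48 hr; DNA content per nucleus was then quantified by Hoechst staining and fluorescence plate imaging.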
# KB-V1 cytotox: kills drug-selected multidrug resistant KB-V1 cells; KB-V1 MDR cells viability, CellTiter-Glo, 72 h; 400,000 tested, 3.4% active; AID 1347076; Potency, µM (series often up to 46.1 µM), usual class: cytotoxic; note: % is set by controls: 0 for no effect and ±100 for the full control effect; nearly all actives have a fitted effect of over 60% in size
#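 In this primary screen, KB-V1 cells overexpressing P-gp are incubated with library compounds (lowest to highest concentration) for 72 h at 37 degrees C before a luminescent ATP viability read.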
# * = called active by the depositor; i = inactive; ? = inconclusive; . = not tested or not shown; [ ] = dose if it differs, or a comment. In the library only some 10% were active in any assay of this set; here they are far more common. Calls come from the whole dose curve; as a rule, active = well fitted curve in the direction sought with a large enough effect; inconclusive = small, poorly fitted or top-dose-only effect, or another doubt; inactive = no such curve, though single readings can be large; an effect the other way counts as inactive or inconclusive. Potency is the fitted concentration of half-maximal effect.
SMILES,Gal4-VP16 FLuc,RORgamma inh,MCF10A rerep,KB-3-1 cytotox,SW480 rerep,KB-V1 cytotox
CCOC(=O)C1CCN(C(=O)c2ccc(Cl)c(S(=O)(=O)N3CCOCC3)c2)CC1,-10.0%,-4.8%,13µM*,i,?,i
CCCn1nc(C(=O)Nc2nc3ccccc3[nH]2)c2ccccc2c1=O,20µM*,12.6µM*,?,i,2.0%,i
O=S(=O)(O)c1cc(I)c(O)c2ncccc12,-1.3%,?,8.0%,.,4.5%,.
COCCn1c(=O)c(C)nc2cncnc21,-6.2%,-1.8%,.,.,.,.
COc1ccc(S(=O)(=O)Nc2ccc(F)c(Cl)c2)cc1OC,7.08µM*,-15.9%,-0.8%,i,-1.2%,i
O=C(O)C1=CCC(c2ccc(Cl)c(Cl)c2)N(S(=O)(=O)c2ccc(F)cc2)C1c1cccc(F)c1 (stereo not given),.,.,.,i,.,i
Cc1oc(C(C)(C)C)cc1C(=O)Nc1ccc(C(=O)O)cc1,5.0%,?,-9.7%,i,-3.8%,i
Cc1nc2ccc(NS(=O)(=O)c3ccc4c(c3)OCCO4)cc2s1,8.91µM*,?,3.5%,i,0.2%,i
COc1ccccc1-c1cc2c(c3c1ccn3C)C1CCC2C1 (stereo not given),.,.,.,i,.,i
COc1ccccc1CCNC(=O)c1ccc2c(c1)c(C)c(C)n2C,.,.,.,i,.,i
Cc1ccc(C)c(OCC(O)CN2CCN(CCN3C(=O)c4cccc5cccc(c45)C3=O)CC2)c1 (stereo not given),?,-4.3%,?,16.4µM*,?,?
CC(=O)Oc1ccc(N2C(=O)C3C(C2=O)C(C(=O)c2ccc(Cl)cc2)N2CCCC32)cc1 (stereo not given),14.1µM*,-7.8%,18.4µM*,18.4µM*,4.61µM*,?
NC(=O)CCC1NC(=O)C(Cc2ccccc2)NC(=O)C(Cc2ccc(O)cc2)NC(=O)CCSSCC(C(=O)N2CCCC2C(=O)NC(CCCN=C(N)N)C(=O)NCC(N)=O)NC(=O)C(CC(N)=O)NC1=O (stereo not given),0.3%,4.8%,4.5%,.,?,.
COc1ccc(NC(=O)Nc2nnc(-c3cccs3)s2)cc1,16.2%,-0.1%,-0.4%,i,-3.7%,i
S=c1[nH]nc(-c2ccccn2)n1/N=C/c1ccco1,-0.5%,-24.2%,-10.2%,i,-13.7%,i
CCCCNC(=O)c1sc2nc(C)cc(COC)c2c1-n1cccc1,-1.2%,4.0%,0.1%,i,-3.9%,5.17µM*
N#C/C(=C\C=C\c1ccccc1[N+](=O)[O-])C(=O)NC1CCCCC1,-15.5%,?,9.2µM*,i,?,?
COc1cccc(/C=C2\SC(=S)N(CCCC(=O)Nc3cc(C)on3)C2=O)c1,1.41µM*,2.82µM*,10.1%,i,2.0%,?
CC(O)CNc1nc2ccccc2n1-c1ncnc2sc3c(c12)CCC3 (stereo not given),14.1µM*,?,20.5%,?,-0.4%,13µM*
CCCN1C(=O)/C(=C/c2ccc(C)s2)NC1=S,10µM*,5.62µM*,-0.5%,i,-2.3%,i
O=S(=O)(Nc1nc2ccccc2nc1Nc1ccc2c(c1)OCO2)c1ccc(F)cc1,-22.3%,?,10.7%,?,2.4%,5.8µM*
N#Cc1ccccc1COc1cccc2c1CCCC2O (stereo not given),0.6%,0.4%,?,i,0.9%,i
COc1cc2ccccc2cc1C(=O)NNC(=O)c1ccccc1O,?,11.2µM*,.,.,.,.
Cc1cc2nn(-c3ccc(F)cc3)nc2cc1NC(=O)c1cccc([N+](=O)[O-])c1C,.,.,.,i,.,i
CC1CCCN(CCCNC(=O)c2ccc3c(c2)N(Cc2cccc(Cl)c2)C(=O)c2ccccc2S3=O)C1 (stereo not given),.,.,.,i,.,i
Oc1c(Cl)cccc1C=Nc1cc(C(F)(F)F)ccc1N1CCCC1,?,11.2µM*,6.1%,i,-4.4%,?
CSc1nncn1/N=C/c1ccc([N+](=O)[O-])cc1,?,-13.7%,22.6%,i,-0.7%,i
CC(C)CC(=O)NC(=S)Nc1cccc(NC(=O)c2ccccc2Cl)c1,?,?,12.5%,i,3.1%,i
